Where “and” joins values, the source holds several entries; their conditions need not be identical. Equal values may be shown once. The campaign covered roughly 100,000 compounds. About 770 (0.77%) were called active. The list comes from a sample in which actives are over-represented; it also holds similar structures and randomly drawn compounds. A number with no mark means an inactive call. Rule as the data show it: active = inhibition above about 50%; inactive = the rest.

The target in the experiment is Gag-Pol polyprotein (Human immunodeficiency virus type 1 group M subtype B (isolate HXB2)) (UniProt P04585). The experiment can be described thus: RNase H inhibition, HIV 1 Gag Pol polyprotein, FRET biochemical assay, screening (AID 372). Particulars: HIV-1 RT RNase H, FRET RNA/DNA substrate fluorescence; at 10 µM; hits give high values.
As for `O=C(O)c1ccc(-n2c(/C=C\c3ccccc3)nc3ccccc3c2=O)cc1`, the inhibition is 7%.

For `Cc1c(OCc2c(F)cccc2Cl)ccc2c3c(c(=O)oc12)CCC3`, the inhibition is 0%.

`O=C(NC(=S)Nc1cc(-c2nc3ccccc3s2)ccc1Cl)c1ccc(Cl)cc1`: the inhibition was 33%.

As for `Cc1ccc(C(=O)NNC(=S)NC(C)(C)C)cc1`, the inhibition is 6%.

As to `CCN1CCn2c3c(c4cc(Br)ccc42)CCCC31` (configuration not stated), the inhibition is 7% and 3%.

`O=C(COc1ccc(Cl)cc1Cl)Nc1ccc(O)c(-c2nc3ccccc3s2)c1`: the inhibition was 61% (active).

In the case of `Cc1oc(C(C)(C)C)cc1C(=O)Nc1cccc(O)c1`, the inhibition was 1%.

Turning to `COC(=O)c1cccc(NC(=O)COc2ccc(Br)c(C)c2)c1`, the inhibition is 3%.

For the compound `COc1ccc(OCCOc2ccc(Br)cc2/C=C2\SC(=S)NC2=O)cc1`, the inhibition is 34%.

Regarding `OC(COc1ccccc1Cl)Cn1cnc2ccccc21` (configuration not stated), the inhibition is 5%.

As for `O=C(Nc1ccc(-c2ccc(Cl)cc2)cc1)C1CC1`, the inhibition was 6%.

As for `CC(C)c1ccc(/C=C/C(=O)NC(=S)Nc2ccc(S(=O)(=O)N=C(N)N)cc2)cc1`, the inhibition is 41%.

Regarding `O=C(c1ccc([N+](=O)[O-])cc1[N+](=O)[O-])N1CCN(C(c2ccccc2)c2ccccc2)CC1`, the inhibition was 2%.

Turning to `COCCCNC(=O)CN(c1ccc(Cl)cc1)S(=O)(=O)c1ccccc1`, the inhibition was 0%.

Regarding `O=C(/C=C/c1ccc(-c2ccc(Cl)cc2)o1)c1ccccc1`, the inhibition is 20%.

In the case of `CCc1c(C#N)c(N)nc(SCC(=O)c2ccc(Cl)c(Cl)c2)c1C#N`, the inhibition was 14%.

Turning to `COC(=O)c1sc(NC(=O)C2CC3CCC2C3)c(C(N)=O)c1C` (configuration not stated), the inhibition is 11%.

Take `O=C(CCN1C(=O)/C(=C/c2ccccc2Cl)SC1=S)Nc1ccc(-c2ccccc2)cc1`: the inhibition is 16%.

`Cc1ccc(S(=O)(=O)Oc2cccc(/C=C3\SC(=S)NC3=O)c2)cc1`: the inhibition is 53% (active).

Consider `Cc1ccc(/C=C2\C(=O)NC(=S)N(c3ccc(Br)cc3)C2=O)o1`, for which the inhibition was 32%.

With `O=[N+]([O-])c1ccc(N/N=C/c2cc([N+](=O)[O-])ccc2O)cc1`, the inhibition is 10%.

On to `CC(C)(C)N(Cc1ccccc1)C(=O)CCCN1C(=O)/C(=C/c2cccs2)SC1=S`, for which the inhibition is 37%.

For `COc1cc(N2Cc3ccccc3C2)ccc1/C=C1\C(=O)NC(=O)N(Cc2ccco2)C1=O`, the inhibition was 51% (active).

`CCOc1cc(/C=C2\C(=O)NC(=O)N(c3ccc(Cl)cc3)C2=O)cc(Cl)c1OCC`: the inhibition was 0%.

`COc1ccc(-c2csc(/C(C#N)=C\Nc3cc(Cl)ccc3Cl)n2)cc1OC`: the inhibition is 40%.

Turning to `O=C1C=CC(=NS(=O)(=O)c2ccc(F)cc2)C=C1`, the inhibition was 43%.

In the case of `Cc1ccc2c(c1)N(C(=O)CN1C(=O)c3ccccc3C1=O)C(C)(C)c1ssc(=S)c1-2`, the inhibition was 10%.

Take `CC1=NN(c2nc(-c3ccc(F)cc3)cs2)C(=O)/C1=C\c1ccc(O)cc1`: the inhibition is 45%.

`CC1=NN(c2ccccc2)C(=O)/C1=C\c1ccc(-c2cc([N+](=O)[O-])ccc2O)o1`: the inhibition was 30%.

Regarding `O=C1C(=Cc2ccc(Oc3ccc(C(F)(F)F)cc3[N+](=O)[O-])c(Cl)c2)C(=O)c2ccccc21`, the inhibition was 16%.

Take `CC(C)=NNC(=O)C(=O)Nc1cccc(Cl)c1`: the inhibition was 10%.

Regarding `Cc1cccc(-n2sc3c(c2=S)-c2ccccc2NC3(C)C)c1C`, the inhibition is 10%.

Turning to `Cc1cc(-c2ccc(C)o2)c(C#N)c(SCC(=O)c2ccccc2)n1`, the inhibition is 1%.

Take `NC1=NC(=O)/C(=C/c2cccc(OS(=O)(=O)c3ccc4ccccc4c3)c2)S1`: the inhibition was 50% (active).

Consider `COc1ccc(-c2csc(/C(C#N)=C\Nc3cc(OC)c(Cl)cc3OC)n2)cc1`, for which the inhibition was 52% (active).

As to `O=C(Nc1ccc(Nc2ccccc2)cc1)c1cccc2ccccc12`, the inhibition was 50% (active).

As to `COc1cc(/C=C2\SC(=S)N(Nc3ccccc3)C2=O)cc(OC)c1OC`, the inhibition was 4%.

In the case of `O=C1OC(c2sc3ccccc3c2Cl)=N/C1=C/c1ccc(F)cc1`, the inhibition is 1%.

For `CN1C[N+]([O-])=C(c2ccccc2)C1(C)C`, the inhibition was 3%.

Consider `COC(=O)c1cc(C(=O)NC2CCSC2=O)cc([N+](=O)[O-])c1` (configuration not stated), for which the inhibition was 10%.

In the case of `Clc1cccc(Cl)c1OCCCN1CCCC1`, the inhibition is 7%.

Turning to `O=C(O)c1ccc(-c2ccc(/C=C3/SC(=O)N(c4ccccc4)C3=O)o2)cc1`, the inhibition is 15%.

Take `O=c1[nH]c(=S)n(-c2ccccc2)c(O)c1/C=C1/C=CC=N1`: the inhibition is 11%.

Consider `COc1ccc(C(=O)NC(=S)Nc2cccc(-c3nc4cc(C)ccc4o3)c2)cc1[N+](=O)[O-]`, for which the inhibition was 23%.

With `Cc1ccc(-n2nc3ccc(NC(=O)c4ccc([N+](=O)[O-])c(C)c4)cc3n2)cc1Cl`, the inhibition is 44%.

For `COc1cccc(C(=O)N2c3cc(OC)ccc3-c3c(ssc3=S)C2(C)C)c1`, the inhibition was 54% (active).

Turning to `Cc1ccc(-c2nc(NC(=O)c3cccc(F)c3)sc2-c2ccccc2)cc1`, the inhibition was 16%.

With `Cc1ccc(/C=N/NC(=O)c2ccc(F)cc2)s1`, the inhibition was 7%.

Take `Cc1ccc(/C=C2\SC(=S)N(CCC(=O)Nc3ccc([N+](=O)[O-])cc3O)C2=O)cc1`: the inhibition is 52% (active).

For `CCOc1ccc(C(=O)NC(=S)Nc2cc(-c3nc4ccc(C)cc4o3)ccc2Cl)cc1`, the inhibition was 29%.

As to `CCOC(=O)C1=C(O)/C(=C/c2ccc(O)c(OCC)c2)SC1=Nc1ccccc1`, the inhibition was 20%.

As to `COc1ccc(NC(=O)CSc2nc3ccc(N4C(=O)c5ccccc5C4=O)cc3s2)cc1`, the inhibition was 56% (active).

On to `NC(N)=N/N=C/c1ccccc1OS(=O)(=O)c1ccccc1`, for which the inhibition was 0%.

Regarding `O=C(c1nn2c(C(F)(F)F)cc(-c3ccc(F)cc3)nc2c1Cl)N1CCOCC1`, the inhibition is 3%.

Turning to `O=C(c1cccc(Br)c1)N1N=C(c2ccc(F)cc2)CC1(O)C(F)(F)F` (configuration not stated), the inhibition is 22%.

In the case of `CC12CN3CC(C)(CN(C1)C3c1c[nH]c3ccccc13)C2=O` (configuration not stated), the inhibition was 6%.

Turning to `Cc1nc(/N=C/c2ccc(Br)cc2)sc1C`, the inhibition is 8%.

With `C=CCN1C(=O)/C(=C\c2ccc(I)o2)C(=O)NC1=S`, the inhibition is 27%.

`CC(C)C(=O)NC(c1ccc(N(C)C)cc1)c1ccc2cccnc2c1O` (configuration not stated): the inhibition was 7%.

In the case of `Cc1cccc(C2=N/C(=C/c3ccc([N+](=O)[O-])cc3)C(=O)N2c2ccc(O)cc2)c1`, the inhibition is 44%.

As for `COC(=O)c1ccc(COc2ccc3c(c2)oc(=O)c2cc(OC)ccc23)cc1`, the inhibition was 59% (active).

On to `O=C(N/N=C/c1ccc2ccccc2c1)c1ccc(O)cc1`, for which the inhibition is 12%.

For the compound `CC1=NN(c2ccc(S(N)(=O)=O)cc2)C(=O)/C1=C\c1ccc(-c2cc([N+](=O)[O-])ccc2Cl)o1`, the inhibition was 46%.

In the case of `O=C(Cn1cc(/C=C2/C(=O)NC(=O)N(c3cccc(Cl)c3)C2=O)c2ccccc21)Nc1ccccc1`, the inhibition is 32%.

Turning to `COc1ccc(-c2nc3cc(NC(=O)c4ccc(F)cc4)ccc3o2)cc1Cl`, the inhibition was 13%.

In the case of `CNC(=O)OCCc1ccc(-c2ccccc2)o1`, the inhibition was 4%.

In the case of `O=C(CSc1nc2ccccc2s1)Nc1ccc(F)c(Cl)c1`, the inhibition is 23%.

For the compound `O=[N+]([O-])c1ccc2nc3c([nH]c4ccccc43)c(Cl)c2c1`, the inhibition was 58% (active).

As for `COc1ccc2c(c1)-c1c(ssc1=S)C(C)(C)N2C(=O)c1ccc(OC)c(OC)c1`, the inhibition was 4%.

Take `COc1ccc(/C=C2/SC(=O)N(CNc3ccccc3)C2=O)cc1`: the inhibition is 9%.

`CCCCSc1nnc(-c2ccc(Cl)cc2Cl)o1`: the inhibition was 3%.

As for `O=C1CC(NCc2ccc3c(c2)OCO3)C(=O)N1c1ccc(Cl)cc1` (configuration not stated), the inhibition is 8%.

Take `COC(=O)c1ccc(N2C(=O)C3C(C2=O)C2(c4ccccc4)C(=O)C3(c3ccccc3)C(c3ccc(OC)cc3)=C2c2ccc(OC)cc2)cc1` (configuration not stated): the inhibition is 57% (active).

With `CC/C(=C1\C(=O)N(c2nc3ccccc3s2)N=C1C(F)(F)F)N1CCCCC1`, the inhibition is 5%.

For `Cc1ccc(N=C(NO)C(=Nc2ccc(C)c(C)c2)NO)cc1C`, the inhibition is 23%.

Consider `C#CCOc1ccc(C=C2C(=O)N(C)C(=S)N(C)C2=O)cc1Br`, for which the inhibition was 21%.

On to `Cc1ccc2oc(-c3ccc(NC(=O)COc4ccc(Cl)cc4)cc3)nc2c1`, for which the inhibition was 28%.

For `COc1ccc(Cl)cc1/C=C1\C(=O)NC(=S)N(c2cccc(Cl)c2Cl)C1=O`, the inhibition was 8%.

In the case of `N#C/C(=C\c1ccccc1OCCOc1ccc([N+](=O)[O-])cc1)C(N)=O`, the inhibition was 57% (active).

For `CCOC(=O)C1=C(C)N=c2s/c(=C\c3ccc(-c4cc(Cl)ccc4C)o3)c(=O)n2C1c1ccc(OC)cc1` (configuration not stated), the inhibition is 15%.

As for `O=C(N=Nc1c(O)n(CN2CCCCC2)c2ccccc12)c1ccncc1`, the inhibition was 0%.

`O=C(/C=C/c1cc(Br)cs1)Nc1ccccc1`: the inhibition was 11%.

`Oc1ccccc1N=Cc1c(O)c(I)cc2oc3c(c12)CCCC3`: the inhibition is 14%.

As to `O=C(N/N=C/c1ccc(O)c(O)c1)c1cccc(I)c1`, the inhibition is 44%.

As to `Cc1cccc(NC(=O)/C(C#N)=C\c2cc(C)n(-c3ccc(C)c(C)c3)c2C)c1`, the inhibition was 10%.

On to `CCc1ccc(NC(=O)C(CC)c2ccccc2)cc1` (configuration not stated), for which the inhibition was 44%.

As to `Cc1ccccc1OCCOC(=O)Nc1ccc(Cl)c(Cl)c1`, the inhibition was 51% (active).

On to `COc1cc(NC(=O)c2ccc(C(C)(C)C)cc2)ccc1NC(=O)c1cc2ccccc2o1`, for which the inhibition was 7%.

For the compound `Cc1cccc(NC(=O)/C(=C/c2ccc(Br)cc2)NC(=O)c2ccccc2)c1`, the inhibition was 51% (active).

On to `Cc1ccccc1N1C(=O)c2cccnc2C1=O`, for which the inhibition was 22%.

With `CCSc1nnc(NC(=O)COc2ccc(Cl)cc2Cl)s1`, the inhibition was 22%.

Turning to `N#C/C(=C/Nc1cc(Cl)cc(Cl)c1)c1nc(-c2ccc3c(c2)OCO3)cs1`, the inhibition was 39%.

Consider `COC(=O)C1=C(C)N=c2s/c(=C\c3ccccc3F)c(=O)n2C1c1ccc(OC)cc1` (configuration not stated), for which the inhibition is 11%.

On to `O=C1c2ccc3c4c(ccc(c24)C(=O)N1/N=C/c1ccco1)CC3`, for which the inhibition was 3%.

As to `COc1cccc(-c2nc3cc(NC(=O)/C=C\c4ccccc4)ccc3o2)c1`, the inhibition was 62% (active).

In the case of `O=C1/C(=C/c2ccc([N+](=O)[O-])cc2)C=C(c2ccccc2)N1c1ccc(O)cc1`, the inhibition is 54% (active).

`Fc1cccc(-c2nnc(SC(c3ccccc3)c3ccccc3)n2-c2ccccc2)c1`: the inhibition was 13%.

Values taken from PubChem BioAssay AID372 (MTDP, 2006).
